DT40 TDP1 CPT = growth inhibition of DT40 Tdp1-/-;hTDP1 cells with camptothecin (screen for TDP1 inhibitors) | Potency, µM (top dose mostly 46.2 µM), for inactives: top-dose activity change, negative = growth inhibition, usual class: inhibitors | 420,000 tested, 12% active | chicken DT40 Tdp1-/-;hTDP1 cells + 20 nM CPT, ATP luminescence, 48 h; further: potency means the concentration at half of the fitted maximal effect; nearly all actives have a fitted effect of over 55% in size
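Chicken DT40 Tdp1-/- cells complemented with human TDP1, 400 cells/well, exposed to compounds plus 20 nM camptothecin for at least 48 h at 37 C; viability read as ATP content by CellTiter-Glo luminescence.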
Giardia kill = kills Giardia lamblia; activity change, % at 7.66 µM, hits read low; Giardia lamblia trophozoite viability; 340,000 tested, 0.15% active; in the data active means activity change below about -80%; inconclusive means between about -30% and that limit;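 further: parasites exposed to compound for two days anaerobically before the ATP read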
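Compounds were tested on trophozoites seeded at 100 cells/well and held 48 hrs at 37 deg C anaerobically. An ATP-based luminescent kit measured the remaining live cells.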
IL-1B inflam inh = inflammasome signaling inhibition, IL-1 beta readout | THP-1 LPS/ATP IL-1B secretion, AlphaLISA, 16 h; stronger effect = lower value | 360,000 tested, 4.7% active | activity change, % at 57.5 µM | AID 743279; in the data active means activity change below about -50%; inconclusive means mostly about -30% to -49%
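THP-1 cells pretreated 1 hr with compounds (up to 57.5 uM final), then stimulated with LPS (250 ng/mL final) plus ATP (1.25 mM final); secreted IL-1B measured by AlphaLISA after 16 hr, decreased signal indicating inhibition.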
DT40 TDP1 no CPT = qHTS for Inhibitors of human tyrosyl-DNA phosphodiesterase 1 (TDP1): qHTS in cells in absence of CPT; Potency, µM (series often up to 46.2 µM), without a hit: top-dose activity change, negative = growth inhibition, actives largely listed as inhibitors; 420,000 tested, 15% active; AID 686978, 2013; DT40 Tdp1-/- hTDP1 cells, no CPT, ATP luminescence, 48 h; further: potency means the concentration at half of the fitted maximal effect; nearly all actives have a fitted effect of over 55% in size
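Growth kinetics read by CellTiter-Glo luminescence after ≥48 hr at 37 °C. Cells: DT40 Tdp1-/- stably carrying human TDP1, 400 per well, compound exposure in the absence of CPT (DMSO vehicle).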
TDP1 inh = inhibitors of human tyrosyl-DNA phosphodiesterase TDP1 | AID 485290 | recombinant TDP1, AlphaScreen DNA substrate cleavage | Q9NUW8 | Potency, µM (top dose mostly 130 µM), without a hit: at the top dose activity change, negative = inhibition, hits mostly inhibitors | 350,000 tested, 0.28% active; further: potency means the concentration at half of the fitted maximal effect; nearly all actives have a fitted effect of over 40% in size
Target sequence (Q9NUW8 whole entry, looked up): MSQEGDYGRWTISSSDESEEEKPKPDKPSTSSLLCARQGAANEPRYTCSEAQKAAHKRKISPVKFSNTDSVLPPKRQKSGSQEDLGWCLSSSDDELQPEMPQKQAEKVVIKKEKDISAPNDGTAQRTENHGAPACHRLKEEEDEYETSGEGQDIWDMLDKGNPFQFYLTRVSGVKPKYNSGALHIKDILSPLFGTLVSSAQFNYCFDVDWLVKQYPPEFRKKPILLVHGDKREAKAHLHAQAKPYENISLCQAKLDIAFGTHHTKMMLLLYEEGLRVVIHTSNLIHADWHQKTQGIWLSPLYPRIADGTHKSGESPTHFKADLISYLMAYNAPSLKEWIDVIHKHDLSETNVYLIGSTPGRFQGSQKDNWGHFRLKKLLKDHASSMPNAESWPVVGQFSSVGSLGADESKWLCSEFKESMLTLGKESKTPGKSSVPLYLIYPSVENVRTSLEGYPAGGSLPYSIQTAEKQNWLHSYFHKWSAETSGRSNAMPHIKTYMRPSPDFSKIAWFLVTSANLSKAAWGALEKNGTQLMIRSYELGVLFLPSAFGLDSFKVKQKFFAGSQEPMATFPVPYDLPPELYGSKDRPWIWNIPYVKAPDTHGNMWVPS
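Here, a 5' biotin and 3' phosphotyrosine-FITC DNA oligonucleotide reports Tdp1 activity: intact substrate bridges AlphaScreen beads, while cleavage leaves a 3' phosphate and drops signal. All incubations at room temperature.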
ELG1 repair inh = inhibitors of ELG1-dependent DNA repair in HEK293T cells. HEK293T ELG1-luciferase reporter, luminescence, 16 h; DNA damage induced by 5-fluorouridine. AID 504467. Potency, µM (highest dose often 46.1 µM), inactives show top-dose activity change, negative = inhibition, usual class: inhibitors. 330,000 tested, 2.3% active; further: potency means the concentration at half of the fitted maximal effect; nearly all actives have a fitted effect of over 55% in size
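Step one: seed 2,000 cells per well. Step two: pin-transfer compound or DMSO alongside 5-fluorouridine. Step three: incubate 16 hr, 37 °C, 5% CO2. Step four: add ONE-Glo, wait 30 min, read luminescence.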
* = called active by the depositor; ? = inconclusive; / = no result shown; [ ] = remark or other dose. Hits are enriched below; roughly 19% of the tested compounds scored in any of these assays. Unless noted, the call rests on the fitted dose curve; in most records, active means well fitted curve in the direction sought with a large enough effect; inconclusive means small, poorly fitted or top-dose-only effect, or another doubt; inactive means no such curve, though single readings can be large; an effect the other way counts as inactive or inconclusive. On the % scale 0 is the no-effect control and ±100 the full control effect.

SMILES	DT40 TDP1 CPT	Giardia kill	IL-1B inflam inh	DT40 TDP1 no CPT	TDP1 inh	ELG1 repair inh
Cc1cn(CC(=O)NCCc2ccccn2)c(=O)[nH]c1=O	-12%	10	17	-2%	/	/
CC(=O)N1c2ccc3ccccc3c2C2C=CCC2C1c1ccc(Br)cc1 (centres undefined)	/	/	/	/	2%	12%
Cc1cccnc1CNC(=O)C1(C)CCCN1CC(C)C (centres undefined)	15µM*	/	53	15µM*	/	/
CC(C)(C)c1ccc(OCCSc2nc(-c3cccs3)nc3cc(=O)[nH]n23)cc1	18µM*	/	/	?	5%	/
Cc1ccccc1NC(=O)c1ccc(N/N=C/c2ccccc2O)c([N+](=O)[O-])c1	8.2µM*	-16	1	10µM*	1%	0%
CC(C)C(=O)N1CCN(c2ccccc2NC(=O)COc2ccc(C3CCCCC3)cc2)CC1	?	11	?	?	1%	21µM*
COCn1ccnc1C(O)(c1ccc(OC)cc1)c1ccc(OC)cc1	0%	-3	0	3%	3%	-13%
CC(O)CNCCCOc1ccccc1OCc1ccccc1 (centres undefined)	-3%	-9	-52*	?	/	-1%
N#Cc1ccc(C23CC4(C2)[C@H](CN(Cc2ccc(-c5ccccc5)cc2)[C@@H]4c2ccccc2)C3c2ccc(Cl)nc2)cc1 (some centres undefined)	?	5	23	?	1%	0%
Cn1c(SCC(=O)NCc2ccccc2)nc2ccccc21	-28%	-6	0	-12%	1%	0%
CCc1nc(N2CCCCC2C)c2oc3ccccc3c2n1 (centres undefined)	29µM*	-8	26	26µM*	-3%	/
Cc1c(C(O)(c2ccccc2)c2ccccc2)[n+]2ccccc2n1C	/	/	/	/	-7%	/
O=C(COC(=O)c1ccc(NS(=O)(=O)c2cccs2)cc1O)NCc1ccccc1	4.6µM*	-3	40	3.3µM*	5%	-6%
COc1ccc(NC(=O)CN2C(=O)C(C)(C)c3cc(S(=O)(=O)N4CCCCC4)ccc32)cc1Cl	?	/	/	?	7%	/
CCOc1ccc(-c2nc(N)ncc2-c2ccccc2)c(O)c1	21µM*	?	?	15µM*	6%	-18%
Cc1ccccc1NC(=O)Cc1nc(COC(=O)CNS(=O)(=O)c2cccc(Br)c2)cs1	-13%	3	-3	-21%	1%	17%
COc1ccc(C2Nc3ccccc3C(=O)N2Cc2ccccc2)cc1COc1cccc(C(F)(F)F)c1 (centres undefined)	/	/	/	/	0%	/
CCOC(=O)N1CCN(CC(O)COc2cc(C)ccc2C(C)C)CC1 (centres undefined)	-29%	?	-4	8.2µM*	1%	2%
Cc1[nH]c2ccccc2c1C1(O)C(=O)N(Cc2ccccc2Cl)c2ccccc21 (centres undefined)	5.8µM*	/	/	5.2µM*	8%	/
CCN(CC)C(=O)c1ccc(COc2ccc(Cl)c(C)c2)o1	16µM*	-7	-11	13µM*	/	?
CC1(C)C(=O)C(c2ccccc2)=C2CN3C(=O)N(CCc4ccccc4)C(=O)C3(Cc3ccccc3)C=C21 (centres undefined)	/	/	/	/	9%	/
CC1CCCCC1NC(=O)/C(C#N)=C/c1ccccc1F (centres undefined)	-104%	12	-101*	-100%	4%	26µM*
COc1cccc(-c2nc(CS(=O)CC(=O)NC3CCCCC3)c(C)o2)c1 (centres undefined)	3%	12	11	-22%	/	-5%
CCOc1ccc(S(=O)(=O)NCc2ccccn2)cc1NC(=O)c1ccccc1	1.3µM*	10	46	1.3µM*	0%	?
Cc1nc(N2CCN(c3ccccn3)CC2)c2c(C)c(C(=O)N3CCN(c4ccc(F)cc4)CC3)sc2n1	?	24	-62*	?	/	23µM*
SMILES	DT40 TDP1 CPT	Giardia kill	IL-1B inflam inh	DT40 TDP1 no CPT	TDP1 inh	ELG1 repair inh
C/C(=N\NC(=O)CNC(=O)C1COc2ccccc2O1)c1ccco1 (centres undefined)	10%	-3	28	6%	/	-9%
CC(Oc1ccc(Cl)cc1)c1ccc(C#N)c(=O)[nH]1 (centres undefined)	-11%	4	-5	-5%	1%	-4%
CCN(CC(=O)Nc1ccc(C(=O)OC)cc1)C1CCCCC1	-5%	-15	17	-28%	/	0%
CC(CCCC(C)(C)O)NC(=O)c1cc(COc2ccc3ncccc3c2)on1 (centres undefined)	8.2µM*	1	-1	4.6µM*	-3%	2.6µM*
Cc1cccc(NS(=O)(=O)c2ccc(C)c(C(=O)NCC(c3cccs3)N(C)C)c2)c1 (centres undefined)	18µM*	13	-8	?	1%	7%
CCN1C(=O)/C(=C\c2cn(CCC#N)nc2-c2ccc(F)cc2)SC1=S	?	11	-24	-29%	8%	15µM*
O=S1(=O)C[C@@H](N2CCN(CC3CC3)CC2)[C@H](COCc2ccccc2)N1	-19%	/	6	-13%	/	/
COc1cccc(C(=O)Nc2cccc(C(=O)OCc3cc(=O)n4c5c(sc4n3)CCCC5)c2)c1	?	/	/	18µM*	4%	/
Cc1ccc(C)c(OCC(=O)Nc2ccccc2N2CCCC2)c1	?	-13	-30	?	7%	1%
O=C(Nc1cccc(NC(=O)C2C3CC4OC(=O)C2C4C3)c1)c1ccccc1 (centres undefined)	-8%	-8	-9	-2%	9%	-6%
O=C1C=C(Nc2cccc3cccnc23)c2ccccc2C1=O	5.8µM*	8	-78*	7.3µM*	10%	?
O=C(CCCc1ccccc1)Nc1ccc(Br)cc1F	15µM*	2	-11	?	/	?
O=[N+]([O-])c1cc(-c2cnc3ccccc3n2)ccc1Oc1ccc(Br)cc1	?	-7	-15	13µM*	0%	?
CCN(Cc1ccccc1)C(c1ccc(C)cc1)c1nnnn1C(C)(C)CC (centres undefined)	?	-8	-8	13µM*	-1%	-5%
Cc1sc2ncnc(N3CCC(C(=O)Nc4cc(C(F)(F)F)ccc4OCC(F)(F)F)CC3)c2c1C	?	-9	-56*	18µM*	/	/
CC(C)CC1CC(C)(c2csc(NNC(=O)c3ccccc3)n2)OC1=O (centres undefined)	?	-23	3	?	2%	?
CCC(CC)COC(=O)C1=C(C)NC(=O)NC1c1cccc([N+](=O)[O-])c1 (centres undefined)	?	33	-15	?	/	-8%
Cn1nnnc1SCc1csc(Nc2ccccc2)n1	-21%	-1	-8	?	0%	?
OCCCCNCc1cc(Br)ccc1OCc1ccccc1F	?	27	-70*	?	/	0%
CCCC1(C(=O)OCC)NC(c2ccc(OC)cc2OC)C2C(=O)N(c3ccccc3)C(=O)C21 (centres undefined)	?	-19	0	?	4%[56.1 µM]	12µM*

Screening data: PubChem BioAssay, National Center for Advancing Translational Sciences (NCATS)
